Shown are actives, neighbours in structure and some others; about 5.4% of the full set was active somewhere.
APOBEC3A inh: APOBEC3A ssDNA deaminase inhibitors, primary screen, selectivity assay for APOBEC3G inhibitor project, biochemical, FAM/TAMRA oligo cleavage fluorescence. DNA dC->dU-editing enzyme APOBEC-3A (Homo sapiens), P31941. recombinant A3A, FAM/TAMRA ssDNA deamination fluorescence. inhibition, % at 20 µM. 330,000 compounds, 0.41% hits. AID 493011, 2011;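 active means at least 40% inhibition at 20 µM here, with at most 30% in a related deaminase screen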;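 further: plate controls were A3A with DMSO for no effect and wells lacking A3A enzyme for full effect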
A3G deaminase: APOBEC3G DNA deaminase inhibitors, primary screen, biochemical, fluorescence, single-stranded DNA substrate, uHTS. recombinant A3G, ssDNA deamination FAM/TAMRA fluorescence. DNA dC->dU-editing enzyme APOBEC-3G (Homo sapiens), Q9HC16. 330,000 compounds, 0.28% hits. inhibition, % at 20 µM;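 active means inhibition of at least 40% at 20 µM, with no more than 30% in the related APOBEC3A deaminase screen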;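 further: plate controls were DMSO wells with A3G for no effect and wells lacking A3G enzyme for full effect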
rCAG binder: binders of r(CAG) RNA repeats, primary screen, biochemical, fluorescence; inhibition, % at 3 µM; 370,000 compounds, 1.3% hits; r(CAG) RNA repeat, TO-PRO-1 dye displacement fluorescence;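 active means inhibition above the plate cutoff, the mean of all test compounds on that plate plus 3 SD, cut at about 35% in these data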;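 further: 0% = DMSO alone and 100% = 100 µM mitoxantrone as full dye displacement; higher means more dye released from RNA so lower well fluorescence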
ALR inh: inhibitors of human ALR sulfhydryl oxidase, primary screen, biochemical, H2O2 detection, HRP-luminol luminescence, single point. FAD-linked sulfhydryl oxidase ALR (Homo sapiens), P55789. 290,000 compounds, 3.8% hits. purified ALR, DTT oxidation. inhibition, % (test concentration not listed);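 active means mean replicate inhibition above about 79%, with every replicate also reaching it, limit read from the data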
PHOSPHO1 inh: PubChem AID 1565; inhibition, % at 13.3 µM; Phosphoethanolamine/phosphocholine phosphatase (Homo sapiens), Q8TCT1; recombinant PHOSPHO1, absorbance phosphatase assay; 290,000 compounds, 1.1% hits; in the data active means inhibition above about 60%
Target sequence (Q8TCT1 whole entry, looked up): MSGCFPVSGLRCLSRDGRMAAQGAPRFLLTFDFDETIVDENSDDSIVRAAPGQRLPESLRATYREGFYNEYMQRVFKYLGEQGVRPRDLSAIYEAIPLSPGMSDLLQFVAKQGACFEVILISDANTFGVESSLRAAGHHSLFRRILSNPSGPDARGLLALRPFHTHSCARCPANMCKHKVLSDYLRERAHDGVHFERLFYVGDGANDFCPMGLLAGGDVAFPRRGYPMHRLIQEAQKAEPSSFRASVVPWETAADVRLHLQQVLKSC
aDG glyco act: activators of alpha-DG glycosylation, primary screen, uHTS, Pro5-aDG cells, AlphaScreen; 360,000 compounds, 0.22% hits; activation, % at 10 µM; alpha-DG glycosylation AlphaScreen (IIH6); 0% Pro5, 100% B10-LARGE cell signal;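 active means activation of at least 8% versus controls, or a plate z-score of at least 8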;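 further: Pro5 are CHO cells carrying HIG-tagged alpha-DG that lacks glycosylation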
* hit, by the source's call.

Results for CC(C)(C)C(=O)O[C@@H]1CCC[C@@]2(C(=O)N(Cc3ccccc3)c3ccccc32)[C@H]1NC(=O)CCc1ccccc1 ?
rCAG binder: 3.1

How did Cc1cccc(Nc2nc(-c3ccc(F)c(C)c3)cs2)n1 do in these assays?
APOBEC3A inh: 1.3; A3G deaminase: -3.3; rCAG binder: 7.8; ALR inh: -1.2; PHOSPHO1 inh: 28.0; aDG glyco act: 0.0

Results for Cc1ccc(NC2CCCN(C(=O)c3ccc(C)c(N4CCNC4=O)c3)C2)cc1C (configuration not stated) ?
APOBEC3A inh: -5.0; A3G deaminase: -5.8; ALR inh: 93.0*; PHOSPHO1 inh: 22.2; aDG glyco act: -0.1

What do the screens show for `CCOC(=O)c1ccc2c(c1)n(CC)c(/C=C/Nc1ccccc1)[n+]2CC`?
APOBEC3A inh: 31.6; A3G deaminase: 8.4; rCAG binder: 5.2; PHOSPHO1 inh: -126.2; aDG glyco act: 0.2

Results for O=C(CSc1nnc(COc2ccccc2)n1Cc1ccco1)c1ccc(F)cc1 ?
APOBEC3A inh: -0.2; A3G deaminase: -1.2; rCAG binder: 8.7; ALR inh: 13.9; PHOSPHO1 inh: 77.5*; aDG glyco act: 0.3

How did CS/C(=N\S(=O)(=O)c1cccs1)NC(=O)CSc1nc2ccccc2s1 do in these assays?
APOBEC3A inh: 0.0; A3G deaminase: 23.7; rCAG binder: 30.5; ALR inh: 98.3*; PHOSPHO1 inh: 99.6*; aDG glyco act: 0.0

How did Cc1ccc2c(c1)-c1c(cnn1CC(=O)NCCc1cccc(F)c1)CO2 do in these assays?
rCAG binder: 2.3

Results for C/C(=N/NC(=O)Cc1c(C)[nH][nH]c1=O)c1ccc(O)cc1 ?
APOBEC3A inh: -5.5; A3G deaminase: -9.2; rCAG binder: -0.6; ALR inh: 98.4*; PHOSPHO1 inh: -15.0; aDG glyco act: -0.3

What do the screens show for `CC(C)C(=O)N(Nc1nc2ccccc2s1)C(=O)C(C)C`?
APOBEC3A inh: 1.6; A3G deaminase: -0.3; rCAG binder: 0.0; ALR inh: 64.5; PHOSPHO1 inh: 21.7; aDG glyco act: 0.0

How did Cc1ccc(CNC(=O)CS(=O)Cc2nc(-c3ccccc3F)oc2C)cc1 (configuration not stated) do in these assays?
APOBEC3A inh: -7.0; A3G deaminase: -6.0; rCAG binder: 0.1; ALR inh: 95.6*; PHOSPHO1 inh: 44.5; aDG glyco act: -0.2

How did Nc1ccc(-c2nc3cc(N)ccc3s2)cc1 do in these assays?
APOBEC3A inh: 0.9; A3G deaminase: -4.4; rCAG binder: 3.3; ALR inh: 98.6*; PHOSPHO1 inh: 47.7; aDG glyco act: 0.0

How did COC(=O)C1=C(C)N(Cc2ccc(F)cc2)C(=S)NC1c1ccc(Cl)cc1 (configuration not stated) do in these assays?
rCAG binder: 2.2

How did CCc1ccc(S(=O)(=O)Nc2ccc(O)c3ccccc23)cc1 do in these assays?
APOBEC3A inh: -0.1; A3G deaminase: -3.9; rCAG binder: 20.5; ALR inh: -4.7; PHOSPHO1 inh: 11.4; aDG glyco act: 1.9

Results for C=CC(C)n1c(Br)nc2c1c(=O)[nH]c(=O)n2C (configuration not stated) ?
APOBEC3A inh: -2.3; A3G deaminase: -6.2; rCAG binder: -1.5; ALR inh: 4.2; PHOSPHO1 inh: 3.6; aDG glyco act: 0.2

How did Cc1sc(NC(=O)CSc2nc(N)cc(N)n2)c(C#N)c1C do in these assays?
APOBEC3A inh: 3.2; A3G deaminase: 6.2; rCAG binder: 6.7; ALR inh: 6.4; PHOSPHO1 inh: 24.8; aDG glyco act: 0.0

What do the screens show for `O=C1ON=C(c2ccccc2)/C1=C/c1ccc(OS(=O)(=O)c2ccccc2)cc1`?
rCAG binder: 19.3; ALR inh: 8.0; PHOSPHO1 inh: -19.6; aDG glyco act: -0.2

Results for Cc1cc(SC2CCOC2=O)nc2ccccc12 (configuration not stated) ?
APOBEC3A inh: 0.3; A3G deaminase: -6.9; rCAG binder: 0.6; ALR inh: -2.7; PHOSPHO1 inh: 12.3; aDG glyco act: 0.0

What do the screens show for `O=Nc1ccc(NOC(=O)c2ccccc2Br)cc1`?
APOBEC3A inh: 0.8; A3G deaminase: -2.2; rCAG binder: 1.9; ALR inh: 60.1; PHOSPHO1 inh: -6.2; aDG glyco act: 0.1

How did Cc1ccc(N2C(=O)SC(N(CC(=O)O)c3cccc(C)c3)C2=O)cc1 (configuration not stated) do in these assays?
APOBEC3A inh: -3.7; A3G deaminase: 2.5; rCAG binder: -1.7; ALR inh: 98.8*; PHOSPHO1 inh: 41.3; aDG glyco act: -0.1

Bioassay records (PubChem)
